Measured values reported in the supplement of paper PMC6555819.

Key:
Experiment in all cases: PBM binding z-score (relative to random genomic background probes); higher = stronger binding; sequences stand for … in GC…GCGATTGACAGCGTAGAATGAAGG
[1] = system: RARb homodimer (NR concentration 270 nM)
Outline: (§1)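 Binding z-scores take random background probes as their reference. They come from custom Agilent 4×180K protein-binding microarrays incubated 1 h with ligand-free nuclear receptor dimers, with antibodies against each partner (one per run) detecting binding. Scanned fluorescence was regression-normalized.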

[2] = system: RARg:RXRa (NR concentration 270 nM, RXRa partner concentration 90 nM)
Outline: as §1

[3] = system: RARg homodimer (NR concentration 270 nM)
Outline: as §1

[4] = system: RXRa DBDmut IVT, anti-RXR (DBD mutation: RXRa K156A/R161A, NR concentration 90 nM)
Outline: as §1

[5] = system: RXRa homodimer (NR concentration 180 nM)
Outline: as §1

[6] = system: THRa:RXRa (NR concentration 90 nM, RXRa partner concentration 90 nM)
Outline: as §1

[7] = system: THRa homodimer (NR concentration 90 nM)
Outline: as §1

[8] = system: VDR:RXRa (NR concentration 270 nM, RXRa partner concentration 90 nM)
Outline: as §1

[9] = system: VDR homodimer (NR concentration 270 nM)
Outline: as §1

| Sequence | PBM binding z-score [1] | PBM binding z-score [2] | PBM binding z-score [3] | PBM binding z-score [4] | PBM binding z-score [5] | PBM binding z-score [6] | PBM binding z-score [7] | PBM binding z-score [8] | PBM binding z-score [9] |
| --- | --- | --- | --- | --- | --- | --- | --- | --- | --- |
| CGAGCTAGGTCATCCAGGACAGTGAATACATTGA | 3.01 | 3.93 | 4.72 | 1.97 | 2.89 | 3.48 | 1.79 | 4.4 | 1.91 |
| TAGCCTAGGTCATTTAGGGGCCAGTATAGAAAGC | 3.12 | 5.9 | 4.36 | 1.98 | 2.63 | 3.47 | 0.467 | 3.03 | 1.63 |
| ACTTACGGGTCACCGAGGTTATAGCACGCGTATA | 4.01 | 6.34 | 5.96 | 2.78 | 7.33 | 4.24 | 1.45 | 7.82 | 4.59 |
| TAGCCTATGTCATGGGCCAGTATACCACGCGAAC | 0.149 | 0.192 | 0.474 | -0.981 | 0.178 | -0.349 | -0.74 | -0.365 | -0.627 |
| CCGGACAGGTGAAAGGTAACTCAGTCTGGTACGC | 0.991 | 1.57 | 0.863 | -0.0224 | 1.89 | 0.766 | 0.12 | 0.694 | 0.0749 |
| ATCTCTAGGTAAGACTCACTTCAGTGAAGAACGC | -0.0357 | -0.204 | 0.301 | 0.173 | -0.184 | 0.282 | 0.429 | 0.175 | -0.111 |
| CCGACTGGGGCATAAGGTTACTATAAGCCAGCCC | 1.38 | 1.37 | 0.813 | -0.277 | 1.04 | 1.59 | 0.819 | 0.306 | 0.0174 |
| TCGAGTAGGTTAGTCGGGGCATTAAGCCAACATA | 0.232 | 0.0892 | -0.106 | 0.352 | -0.0422 | 1.02 | -0.508 | 1.66 | 0.177 |
| CCGACTGGGGAAAGGTTACCATAACGCACAGCCA | 1.86 | 1.66 | 0.984 | -0.493 | 2.28 | 1.13 | -0.224 | 0.901 | -0.242 |
| GCTCGGAGGACCAGGTCAGAGCTTTGTCCGTAGA | 1.34 | 0.802 | 0.461 | -0.305 | 0.617 | 1.73 | 0.402 | -0.322 | -0.425 |
| CCTCGTAGGACAACAGGAGGTCAGAGCTGCCAGA | 3.16 | 3.05 | 3 | 0.577 | 2 | 2.51 | 0.709 | 1.64 | 0.704 |
| CCTATTAGTTGACCATAAGGGGAACCGAAGCTCG | 0.9 | 0.438 | 0.565 | 0.467 | 0.236 | 0.633 | 0.694 | 0.632 | 0.895 |
| GCTTACGGGTCGAAGGTTATAGCATGAATAGAAT | 0.86 | 2.31 | 1.28 | 0.891 | 3.72 | 1.55 | -0.161 | 2.02 | 0.682 |
| CCTTACGGGACACGAGGTTATAGCACGACGAGCG | 1.03 | 1.49 | 1.14 | -0.0752 | 1.19 | 1.77 | 0.83 | 0.648 | 0.544 |
| TCTAGTTGGTCACAGGTCACACACTCGAAATGCG | 3.55 | 3.75 | 3.33 | 1.62 | 3.83 | 2.96 | 1.97 | 2.95 | 1.7 |
| GGAACGAGGGCATTCAAGTTGATAGCATGGCGAT | 0.771 | 1.04 | 1.74 | 3.23 | 0.697 | 3.52 | -0.291 | 3.02 | 2.77 |
| GGAACGAGGACATTCGAGTTGATAGCATGGCGAT | -0.261 | 0.285 | 0.773 | 2.25 | 0.11 | 2.2 | 0.823 | 0.922 | 1.65 |
| CCTTACGGGTCACTCCACGTTATAGCATCGGAGT | 2.58 | 4.04 | 4.01 | 1.41 | 4.01 | 1.88 | 0.13 | 2.65 | 1.23 |
| CGAACTAGGTCAGTACAGGACAGTGAAGGATGAT | 2.51 | 2.64 | 3.79 | 0.399 | 1.3 | 3.38 | 0.28 | 0.713 | 0.105 |
| CCTCGGATGACAGAAGGTCAGAGCTGTCCGCTTT | 2.83 | 2.49 | 2.16 | 0.111 | 2 | 1.95 | -0.359 | 1.21 | 0.287 |
| ATCTCTACGTAAAGATAGTTCAGTGAATGCAAAT | 0.65 | 0.0953 | 0.572 | 0.102 | 0.153 | 0.0897 | -0.716 | 0.567 | 0.535 |
| CCGACTGGGGCATAAGGTTACCGTAAGCCAGCCC | 1.83 | 2.05 | 1.06 | -0.367 | 1.34 | 2.26 | 1.13 | 0.108 | -0.402 |
| GCTAGTTGGTCAGTAAAACGTCACACACCGGTCG | 0.309 | -0.139 | 0.216 | -0.207 | -0.264 | -0.444 | -0.619 | -0.225 | -0.255 |
| AATACAGGGTCACTAGGCCAGCGTAGGTACGAAT | 3.58 | 5.12 | 4.78 | 2.81 | 5.29 | 3.48 | 1.43 | 4.16 | 2.28 |
| CAAGACAGGTGAAAGGTAACTCAGTCTGGTACGC | 0.906 | 1.58 | 0.784 | -0.244 | 2.35 | 1.2 | 0.0377 | 0.87 | -0.217 |
| CGTCCAAGGTCAATGCTAGGGCAGTGAAAGCATT | 4.25 | 6.47 | 6.26 | 3.44 | 4.5 | 3.96 | 1.89 | 3.92 | 1.93 |

| Sequence | PBM binding z-score [1] | PBM binding z-score [2] | PBM binding z-score [3] | PBM binding z-score [4] | PBM binding z-score [5] | PBM binding z-score [6] | PBM binding z-score [7] | PBM binding z-score [8] | PBM binding z-score [9] |
| --- | --- | --- | --- | --- | --- | --- | --- | --- | --- |
| CAGCCTAGGTCAGGGTCAGTATAGGAGGAACGTT | 4.16 | 4.27 | 4.84 | 0.854 | 3.67 | 3.39 | 1.53 | 2.7 | 1.31 |
| CGTCCAAGCTCATAGGAGGTCAGTGAAGACAGAT | 2.8 | 1.69 | 2.04 | 0.593 | 1.22 | 2.38 | 0.642 | 1.69 | 0.938 |
| ATCTCTAGGTAACAAGTTCTGTGAAAGAGAGGAC | 0.522 | 0.565 | 0.579 | 0.302 | 0.105 | 1.12 | 0.878 | 0.359 | 0.424 |
| TGAATGAGGTTATAAGATTAGGGAACGTTGCAAA | 0.24 | 1.43 | 1.01 | 0.551 | 1.87 | 1.68 | 0.15 | 1.12 | 0.323 |
| CGAACGTGGGCATGAGTTGATAGCAAATGCCGAT | -0.844 | -0.563 | -0.218 | 0.0414 | -0.376 | -0.695 | -1.12 | -0.7 | -0.195 |
| ATCTCTAGGTAAAGATAGTTCAGTGATTGCAAAT | 1.2 | 0.619 | 0.722 | 0.503 | 0.395 | 0.879 | 0.445 | 1.07 | 0.789 |
| GATACAGGGTCAGCTAGCGGCCAGAGTATGGAAA | 2.95 | 6.02 | 4.62 | 1.31 | 4.36 | 2.56 | -0.0331 | 2.49 | 0.352 |
| AACGAAAGGTCGAGGTGAGTATAGAGAAAGGGAA | 2.86 | 4.68 | 4.73 | 0.969 | 5.03 | 2.96 | 0.451 | 2.85 | 0.21 |
| CCTAGTTGGTCAAGGACACACACGCTATAGGTAC | 1.47 | 1.19 | 1.81 | 0.547 | 0.578 | 2.95 | 2.82 | 0.744 | 1.33 |
| TCTCGGAGGACACGAAAGGTCACAGCTCGACATC | 4.92 | 6.11 | 6.17 | 1.44 | 6.3 | 4.29 | 2.38 | 4.91 | 2.48 |
| CGTCCAAGGTCAAGGTCAGTGTAAGAGACTCGAA | 4.82 | 6.56 | 7.36 | 3.69 | 6.28 | 4.39 | 3.57 | 4.67 | 3.32 |
| CGTCCAAGGTCAAGGTCGGTGAAAGAGACTCGAA | 4.27 | 6.3 | 6.78 | 3.67 | 5.99 | 4.11 | 2.88 | 4.2 | 2.44 |
| AACACAGGGTCATCGTAGGCCAGAGTACGCACAG | 3.59 | 5.74 | 5.13 | 3.79 | 6.58 | 4.5 | 1.69 | 5.15 | 3.84 |
| CCTTACGGGTCGCGAGGTTATAGCACGACGAGCG | 1.57 | 3.39 | 2.09 | 0.0933 | 4 | 2.25 | 0.349 | 2.88 | 0.904 |
| GCGACTGGGGCATCAGCAGGTTACCACAACTTAA | 1.08 | 0.941 | 0.32 | -0.0403 | 0.38 | 0.805 | -0.203 | -0.211 | -0.222 |
| TCTAGCAGGCCAGAGGGTCAGTCAAGAGGTACGG | 2.16 | 1.59 | 1.82 | -0.232 | 1.43 | 0.734 | -0.934 | 0.113 | -0.429 |
| TCTTGTAGATCAGCCGGTTAAGAAAGCTGGCCAA | -0.307 | -0.542 | -0.822 | 0.73 | -0.222 | -0.482 | -0.883 | -0.00365 | -0.659 |
| ACTAGCAGGCCAAGTTTGCGTCACTCAAACAAAG | 0.00722 | -0.201 | -0.0389 | 0.079 | -0.299 | -0.253 | -0.635 | -0.321 | 0.0311 |
| CGTTACGGGTCACGAGGTTATAGCACGACGAGCG | 3.99 | 6.32 | 5.62 | 2.01 | 7.51 | 3.95 | 1.09 | 5.35 | 1.96 |
| TTCCCAAGGTGAAGGTCGTTGATCCCTCTGTAGA | 1.87 | 1.35 | 1.04 | -0.0232 | 1.74 | 2.52 | 1.11 | 1.22 | 0.952 |
| AGAATGAGGTTATTAACATCAGGGAATTGCGGTC | 0.673 | 1.11 | 0.779 | 1.83 | 1.67 | 2.13 | 0.447 | 1.31 | 1.12 |
| CGAACGAGGGCATGTGTTGATAGCAAATGCCGAT | 0.926 | 1.08 | 1.7 | 2.64 | 0.745 | 1.03 | 0.0176 | 0.931 | 1.44 |
| AGAATCAGGTTACCAAAGATCAGGGAAACGCTTG | 0.374 | 0.744 | 0.974 | 0.0556 | 0.775 | 1.36 | 0.124 | -0.0357 | -0.469 |
| CGAACTAGGTCATTGACAGAACAGTGAATAGTAA | 2.34 | 3.64 | 4.15 | 2.74 | 2.46 | 2.47 | 0.922 | 1.97 | 1.15 |
| CCTACTTGGCCAAAAAGGTCATTGATGCCGATAA | 4.05 | 4.68 | 4.19 | 1.55 | 5.15 | 3.18 | 1.06 | 4.82 | 3.04 |
| AATACTGGGTCATCGTAGGCCAGAGTACGCACAG | 3.24 | 3.52 | 3.91 | 0.934 | 3.11 | 3.85 | 0.749 | 2.49 | 1 |
